Here are results for 15 compounds from PubChem BioAssay (NCATS).

Results filed as inconclusive are left out. Activity calls are given as the source filed them. The call rests on the fitted dose curve; in most records, active means well fitted cell-killing curve with a large enough effect; inconclusive means small, poorly fitted or top-dose-only effect, or effect the other way; inactive means no such curve, though single readings can be large or run the other way.

The nature of test [1]: Quantitative High-Throughput drug screen in 47 multiple myeloma cell lines against the NCATS MIPE library collection: XG6_PLB cell viability assay (AID 1919865). Further: nearly all actives have a fitted effect of over 40% in size. The procedure, abridged:
(§1)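 Viability after 48 h drug exposure was measured as ATP-dependent luminescence. Cells, 500 per well, sat at 37 °C under 5% CO2; DMSO wells set 100%, media-only wells 0%.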

A short description of test [2]: Quantitative High-Throughput drug screen in 47 multiple myeloma cell lines against the NCATS MIPE library collection: XG1_PLB cell viability assay (AID 1919866). Further: nearly all actives have a fitted effect of over 35% in size. The method in brief:
as §1

Test [3] can be described thus: Quantitative High-Throughput drug screen in 47 multiple myeloma cell lines against the NCATS MIPE library collection: VP6_DJ cell viability assay (AID 1919867). Further: nearly all actives have a fitted effect of over 40% in size. The procedure, abridged:
as §1

Test [4] can be described thus: Quantitative High-Throughput drug screen in 47 multiple myeloma cell lines against the NCATS MIPE library collection: PE2_PLB cell viability assay (AID 1919869). Further: nearly all actives have a fitted effect of over 35% in size. The method in brief:
as §1

A short description of test [5]: Quantitative High-Throughput drug screen in 47 multiple myeloma cell lines against the NCATS MIPE library collection: PCM6_Riken cell viability assay (AID 1919870). Further: nearly all actives have a fitted effect of over 30% in size. The method in brief:
as §1

The nature of test [6]: Quantitative High-Throughput drug screen in 47 multiple myeloma cell lines against the NCATS MIPE library collection: RPMI8226_ATCC cell viability assay (AID 1919871). Further: nearly all actives have a fitted effect of over 30% in size. The method in brief:
as §1

The nature of test [7]: Quantitative High-Throughput drug screen in 47 multiple myeloma cell lines against the NCATS MIPE library collection: OPM2_DSMZ cell viability assay (AID 1919872). Further: nearly all actives have a fitted effect of over 30% in size. The procedure, abridged:
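CellTiter-Glo luminescence (ATP) after 48 h compound exposure, 37C/5% CO2; 500 cells/well; MIPE 4.0 approved/investigational drugs pinned in; DMSO = 100%, media only = 0% viability.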

Test [8] in a line: Quantitative High-Throughput drug screen in 47 multiple myeloma cell lines against the NCATS MIPE library collection: KMS11_JCRBsus cell viability assay (AID 1919873). Further: nearly all actives have a fitted effect of over 50% in size. The method in brief:
as §1

The nature of test [9]: Quantitative High-Throughput drug screen in 47 multiple myeloma cell lines against the NCATS MIPE library collection: KMS28BM_JCRB cell viability assay (AID 1919874). Further: nearly all actives have a fitted effect of over 35% in size. The procedure, abridged: as §1
Test [10] in a line: Quantitative High-Throughput drug screen in 47 multiple myeloma cell lines against the NCATS MIPE library collection: UTMC2_PLB cell viability assay (AID 1919868). Further: nearly all actives have a fitted effect of over 55% in size. The settings on record: CellTiter-Glo ATP luminescence, 48 h; viability (% of DMSO control): at 45.8 µM (top of the series) unless noted. The procedure, abridged:
as §1
In general terms: Cellular ATP, detected with luciferase, serves as a proxy for viable cell number.
Potency means the concentration at half of the fitted maximal effect.

As for `O=C(NC1CCNCC1)c1[nH]ncc1NC(=O)c1c(Cl)cccc1Cl`, the Potency in test [1] was 0.469 µM (active); in test [2], 0.833 µM (active); in test [3], 0.59 µM (active); in test [4], 0.833 µM (active); in test [5], 0.166 µM (active); in test [6], 1.05 µM (active). In addition, the Potency in test [7] was 0.526 µM (active); in test [8], 0.332 µM (active); in test [9] it was 0.264 µM (active).
As to `C=CC(=O)Nc1cc2c(Nc3ccc(F)c(Cl)c3)ncnc2cc1C#CC(C)(C)N1CCN(C)CC1`, the Potency in test [1] is 0.296 µM (active); in [2], 0.526 µM (active); in test [3] it was 0.833 µM (active); in test [4], 1.05 µM (active); in [5] it was 0.662 µM (active); in [6] it was 6.62 µM (active). Moreover, the Potency in test [7] is 10.5 µM (active); in test [8], 1.32 µM (active); in test [9], 0.469 µM (active).
Turning to `O=C(c1cncc(Br)c1)N1CCC(N2CCCC2)CC1`, the Potency result in test [1], in test [2], in [3], in [4], in [5] and in test [6] was “inactive” throughout. Also, the Potency entry in test [7], in [8] and in test [9] was “inactive” in each case.
As for `CNC(=O)c1ccccc1Nc1nc(Nc2ccc(N3CCOCC3)cc2OC)ncc1Cl`, the Potency was 5.9 µM (active) in test [1]; 6.62 µM (active) in [2]; 0.526 µM (active) in [3]; 1.18 µM (active) in test [4]; 10.5 µM (active) in [5]; 1.05 µM (active) in [6]. Further, the Potency in test [7] is 4.18 µM (active); in test [8], 0.372 µM (active); in test [9], 0.935 µM (active).
Turning to `Nc1ccc(S(=O)(=O)Nc2ncccn2)cc1`, the Potency entry in test [1], in [2], in test [3], in test [10], in test [4] and in [5] was “inactive” throughout. Also, the Potency entry in test [7], in test [8] and in test [9] was “inactive” throughout.
With `CN(C)CCCN=c1c2ccccc2n(C)c2[nH]c(=O)n(C)c(=O)c12`, the Potency is 5.9 µM (active) in [1]; 14.8 µM (active) in test [2]; 14.8 µM (active) in [3]; 16.6 µM (active) in [4]; 14.8 µM (active) in test [5]; 20.9 µM (active) in [7]. Besides, the Potency in [8] is 14.8 µM (active); in [9], 16.6 µM (active). Besides, in test [10], the viability (% of DMSO control) was 91.5% (active).
As to `Nc1nc(NCCNc2ncc(-n3ccnc3)c(-c3ccc(Cl)cc3Cl)n2)ccc1[N+](=O)[O-]`, the Potency in test [1] was 2.35 µM (active); in test [2], 6.62 µM (active); in test [3], 7.43 µM (active); in test [4], 3.72 µM (active); in test [5], 2.35 µM (active).
Turning to `COC(=O)C1=C(C)NC(C)=C(C(=O)OCCN2CCN(C(c3ccccc3)c3ccccc3)CC2)C1c1cccc([N+](=O)[O-])c1` (stereo not given), the Potency in [1] was 2.64 µM (active); in [3], 4.18 µM (active). The Potency result in test [2], in [4], in [5], in test [6], in [7] and in test [8] was “inactive” each time. In [9], the Potency result was “inactive”.
As to `OCCCNc1cc(-c2ccnc(Nc3cccc(Cl)c3)n2)ccn1`, the Potency in test [1] was 0.0332 µM (active); in test [2] it was 0.0418 µM (active); in [3], 0.0235 µM (active); in test [4], 0.0372 µM (active); in test [5], 0.0166 µM (active); in test [6], 0.187 µM (active). Moreover, the Potency was 0.235 µM (active) in [7], 0.0526 µM (active) in test [8] and 0.0935 µM (active) in [9].
For `Nc1nc(Nc2ccc(S(N)(=O)=O)cc2)nn1C(=O)c1c(F)cccc1F`, the Potency in test [1] was 2.35 µM (active); in test [2], 2.35 µM (active); in [3], 5.26 µM (active); in test [4], 3.32 µM (active); in [5] it was 1.87 µM (active); in test [6] it was 18.7 µM (active). Further, the Potency is 14.8 µM (active) in test [7], 7.43 µM (active) in [8] and 6.62 µM (active) in test [9].
In the case of `CC1COC2(CCN(c3nc(=O)c4cc(C(F)(F)F)cc([N+](=O)[O-])c4s3)CC2)O1` (stereo not given), the Potency result in test [1], in [2], in test [3], in test [4], in test [5] and in test [6] was “inactive” throughout. The Potency entry in [7], in test [8] and in [9] was “inactive” throughout.
For `C=C1C(=CC=C2CCC[C@]3(C)[C@@H]([C@H](C)C=C[C@H](C)C(C)C)CC[C@@H]23)C[C@@H](O)C[C@@H]1O`, the Potency in [1] was 1.87 µM (active); in test [2], 1.32 µM (active); in test [3], 0.132 µM (active); in [10], 2.09 µM (active); in test [4] it was 16.6 µM (active); in test [5] it was 1.32 µM (active). The Potency in test [6] was 14.8 µM (active); in [7], 10.5 µM (active); in [9], 0.209 µM (active).
As to `COc1cc(OC2CCN(C)CC2)ccc1Nc1ncc2c(n1)n(C1CCCC1)c(=O)n2C`, the Potency was 4.69 µM (active) in test [1]; 4.69 µM (active) in [2]; 4.18 µM (active) in test [3]; 7.43 µM (active) in test [10]; 9.35 µM (active) in test [4]; 10.5 µM (active) in [5]. For the same compound, the Potency in test [8] and in test [9] was 16.6 µM (active) each time.
For the compound `COc1cc2ncnc(Nc3ccc(F)c(Cl)c3)c2cc1NC(=O)C=CCN1CCCCC1`, the Potency in test [1] was 4.18 µM (active); in test [2] it was 4.18 µM (active); in [3], 5.9 µM (active); in test [10] it was 10.5 µM (active); in test [4], 6.62 µM (active); in [5] it was 3.32 µM (active). Also, the Potency in test [6] is 18.7 µM (active); in test [8] it was 8.33 µM (active); in test [9], 6.62 µM (active).
As for `Nc1ccccc1NC(=O)c1ccc(CNC(=O)OCc2cccnc2)cc1`, the Potency was 2.35 µM (active) in test [1]; 1.66 µM (active) in test [2]; 0.743 µM (active) in test [3]; 1.66 µM (active) in test [4]; 1.66 µM (active) in test [5]; 3.32 µM (active) in test [6]. Further, the Potency in test [7] was 2.09 µM (active); in [8], 1.87 µM (active); in test [9], 1.05 µM (active).
